Assay results: PubChem BioAssay (Tox21)
Records with an inconclusive call do not appear. Where a call stands in place of a potency, no number is given. Unmarked numbers belong to inactive results. Calls of active or inactive are those of the source. Calls come from the whole dose curve; as a rule, active = well fitted curve in the direction sought with a large enough effect in the repeat runs; inconclusive = weak or mixed curves; inactive = no such curve, though single readings can be large; an effect the other way counts as inactive or inconclusive.

Tests used:
[1] = qHTS assay to identify small molecule agonists of the RXR signaling pathway - cell viability counter screen (AID 1159529);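 note: HEK 293T cells carrying an RXR-alpha UAS beta-lactamase reporter; series mostly up to about 77 µM; nearly all actives have a fitted effect of over 50% in size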
Method in brief: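 Counter screen: CellTiter-Glo luminescence. Cells: RXR-alpha-UAS-bla HEK 293T. Medium: 2% charcoal-stripped FBS. Treatment: 16 h, 37 C. Reagent incubation: 30 min, RT.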

[2] = qHTS assay to identify small molecule antagonists of the retinoid acid receptor (RAR) signaling pathway - cell viability counter screen (AID 1159551); note: nearly all actives have a fitted effect of over 35% in size
Method in brief: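 Seed C3RL4 cells; next day add compound, then retinol to 1 uM final; incubate 6 h at 37 C; add CellTiter-Glo; read luminescence after 30 min at RT.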

[3] = qHTS assay to identify small molecule antagonists of the retinoic acid receptor (RAR) signaling pathway (AID 1159552; note: nearly all actives have a fitted effect of over 50% in size)
Method in brief: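 Antagonism of retinol-induced RARE reporter activity was measured in C3RL4 cells. Exposure to compounds and 1 uM final retinol lasted 6 hr at 37 C, with luminescence as endpoint.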

[4] = qHTS assay to identify small molecule agonists of the retinoic acid receptor (RAR) signaling pathway (AID 1159553)
Method in brief: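 Activation of retinol signaling was monitored via a RARE luciferase reporter in C3RL4 cells. After 6 hr compound treatment at 37 C, detection reagent was added for 30 min at room temperature before luminescence reading.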

[5] = qHTS assay to identify small molecule antagonists of the estrogen related receptor (ERR) signaling pathway from Tox21 library - cell viability counter screen (AID 1224834); note: nearly all actives have a fitted effect of over 30% in size
Method in brief: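 CellTiter-Fluor fluorescence measured; ERR cells; 17.5 h compound incubation at 37 C; 30 min reagent step.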

[6] = target: Luciferin 4-monooxygenase (Photinus pyralis) (UniProt P08659); assay: qHTS assay to identify small molecule inhibitors of firefly luciferase (AID 1224835); note: nearly all actives have a fitted effect of over 25% in size; note: potency is the fitted concentration of half-maximal effect
Method in brief: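 Biochemical qHTS: compounds run as interplate titrations against purified firefly enzyme, with D-luciferin and ATP each at its KM concentration. Light output recorded by CCD imaging.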

[7] = qHTS assay to identify small molecule agonists of the constitutive androstane receptor (CAR) signaling pathway - cell viability counter screen (AID 1224836); note: series mostly up to about 92 µM; nearly all actives have a fitted effect of over 45% in size
Method in brief: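 Double-stable HepG2 hepatoma cells (hCAR plus CYP2B6-2.2kb) are treated for 23 h at 37 C with test compounds in 15-point concentration series. PK11195 at 0.75 uM final is co-added. Cell viability is quantified by CellTiter-Fluor.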

[8] = qHTS assay to identify small molecule antagonists of the constitutive androstane receptor (CAR) signaling pathway - cell viability counter screen (AID 1224837); note: series mostly up to about 92 µM; nearly all actives have a fitted effect of over 45% in size
Method in brief: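 Using CellTiter-Fluor, viability is scored in HepG2 cells stably carrying hCAR and a 2.2kb CYP2B6 reporter after 23 hr compound exposure across 15 concentrations, with CITCO present at 50 nM.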

[9] = target: Nuclear receptor subfamily 1 group I member 3 (Homo sapiens) (UniProt Q14994); assay: qHTS assay to identify small molecule antagonists of the constitutive androstane receptor (CAR) signaling pathway (AID 1224838);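 note: HepG2 cells stably expressing hCAR with CYP2B6 luciferase reporter stimulated by CITCO; nearly all actives have a fitted effect of over 40% in size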
Method in brief: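 Reporter luminescence was quantified after 24 h exposure of hCAR/CYP2B6-2.2kb double-stable HepG2 cells to compounds at 15 concentrations in the presence of 50 nM CITCO final.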

[10] = target: Nuclear receptor subfamily 1 group I member 3 (Homo sapiens) (UniProt Q14994); assay: qHTS assay to identify small molecule agonists of the constitutive androstane receptor (CAR) signaling pathway (AID 1224839);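 note: HepG2 cells stably carrying human CAR and a CYP2B6 luciferase reporter; series mostly up to about 92 µM; nearly all actives have a fitted effect of over 15% in size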
Method in brief: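 Readout: firefly luciferase luminescence via ONE-Glo. System: HepG2 double-stable for hCAR and CYP2B6-2.2kb. Conditions: 15-point compound titration, PK11195 at 0.75 uM final, 24 h incubation.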

Chain of Nuclear receptor subfamily 1 group I member 3 (Homo sapiens) (Q14994 whole entry, looked up): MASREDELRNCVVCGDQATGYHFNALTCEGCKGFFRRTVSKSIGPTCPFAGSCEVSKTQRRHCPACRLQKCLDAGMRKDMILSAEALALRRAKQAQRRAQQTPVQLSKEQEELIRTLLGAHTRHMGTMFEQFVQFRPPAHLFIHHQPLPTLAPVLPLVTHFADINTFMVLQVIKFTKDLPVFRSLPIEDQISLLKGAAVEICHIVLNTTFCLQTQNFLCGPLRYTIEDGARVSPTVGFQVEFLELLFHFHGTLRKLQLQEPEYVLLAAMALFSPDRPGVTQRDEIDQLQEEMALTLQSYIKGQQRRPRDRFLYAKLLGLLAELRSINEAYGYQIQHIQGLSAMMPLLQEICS
Chain of Luciferin 4-monooxygenase (Photinus pyralis) (P08659 whole entry, looked up): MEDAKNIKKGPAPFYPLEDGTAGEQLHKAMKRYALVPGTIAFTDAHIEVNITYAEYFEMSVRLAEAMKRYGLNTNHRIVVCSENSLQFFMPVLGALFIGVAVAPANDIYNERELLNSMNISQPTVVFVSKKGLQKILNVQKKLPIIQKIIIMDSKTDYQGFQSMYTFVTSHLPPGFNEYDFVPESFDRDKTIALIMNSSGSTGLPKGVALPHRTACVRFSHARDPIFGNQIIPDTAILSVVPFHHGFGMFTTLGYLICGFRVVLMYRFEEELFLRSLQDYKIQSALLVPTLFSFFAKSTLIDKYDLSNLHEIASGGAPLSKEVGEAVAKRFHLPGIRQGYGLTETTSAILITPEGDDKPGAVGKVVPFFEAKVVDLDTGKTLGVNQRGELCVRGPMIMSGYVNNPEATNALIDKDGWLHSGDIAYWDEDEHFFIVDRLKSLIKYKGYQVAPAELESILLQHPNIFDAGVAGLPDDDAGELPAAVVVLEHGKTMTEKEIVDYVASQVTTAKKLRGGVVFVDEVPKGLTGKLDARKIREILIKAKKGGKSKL

| Compound | Potency [1] | outcome [2] | outcome [3] | Potency [4] | outcome [5] | Potency [6] | outcome [7] | outcome [8] | outcome [9] | Potency [10] |
| --- | --- | --- | --- | --- | --- | --- | --- | --- | --- | --- |
| C=CCN1CCc2nc(N)sc2CC1 | inactive | inactive | inactive | inactive | inactive | inactive | inactive | inactive | inactive | inactive |
| Cc1cc(O)c(Cl)cc1C | inactive | inactive | inactive | inactive | inactive | inactive | inactive | inactive | inactive | inactive |
| CC(O)CCCCn1c(=O)c2c(ncn2C)n(C)c1=O (centres undefined) | inactive | inactive | inactive | inactive | inactive | inactive | inactive | inactive | inactive | inactive |
| CCNC(=O)C(C)OC(=O)Nc1ccccc1 (centres undefined) | inactive | inactive | inactive | inactive | inactive | inactive | inactive | inactive | inactive | inactive |
| CC(=O)OC/C=C(/C)CCC=C(C)C | inactive | inactive | inactive | inactive | inactive | inactive | inactive | inactive | inactive | inactive |
| CN(C)CCc1c[nH]c2ccc(CS(=O)(=O)N3CCCC3)cc12 | inactive | inactive | inactive | inactive | inactive | inactive | inactive | inactive | inactive | inactive |
| CC/C=C\CCCCCCCCCCOC(C)=O | inactive | inactive | inactive | inactive | inactive | inactive | inactive | inactive | inactive | inactive |
| C[C@@H]1CCC[C@H](C)N1CCCC(O)(c1ccccc1)c1ccccn1 (some centres undefined) | inactive | inactive | inactive | inactive | inactive | inactive | inactive | inactive | inactive | inactive |
| CC(C)C(C)C | inactive | inactive | inactive | inactive | inactive | inactive | inactive | inactive | inactive | inactive |
| Cc1cc(N)no1 | inactive | inactive | inactive | inactive | inactive | inactive | inactive | inactive | inactive | inactive |
| Cc1ccc(OC(=O)CC(C)C)cc1 | inactive | inactive | inactive | inactive | inactive | 35.6 µM (active) | inactive | inactive | inactive | inactive |
| O=C(O)/C=C(\CC(=O)O)C(=O)O | inactive | inactive | inactive | inactive | inactive | inactive | inactive | inactive | inactive | inactive |
| CCCCNCC | inactive | inactive | inactive | inactive | inactive | inactive | inactive | inactive | inactive | inactive |
| CN1CCN(C(=O)C2CCCCC2)CC1 | inactive | inactive | inactive | inactive | inactive | inactive | inactive | inactive | inactive | inactive |
| O=C[C@@H](O)[C@H](O)[C@H](O)CO | inactive | inactive | inactive | inactive | inactive | inactive | inactive | inactive | inactive | inactive |
| Cc1cc(C)c(C)c(C)c1 | inactive | inactive | inactive | inactive | inactive | inactive | inactive | inactive | inactive | inactive |
| CCCCS | inactive | inactive | inactive | inactive | inactive | inactive | inactive | inactive | inactive | inactive |
| CCCc1ncc(C(=O)O)s1 | inactive | inactive | inactive | inactive | inactive | inactive | inactive | inactive | inactive | inactive |
| CC(=O)O[C@@H]1CC2C3CCc4cc(OC(=O)c5ccccc5)ccc4C3CCC2(C)[C@H]1OC(C)=O (some centres undefined) | inactive | inactive | inactive | inactive | inactive | inactive | inactive | inactive | inactive | inactive |
| CC/C=C/CCCCCCCCCCOC(C)=O | inactive | inactive | inactive | inactive | inactive | inactive | inactive | inactive | inactive | inactive |
| N#CC1(N)CCCCC1 | inactive | inactive | inactive | inactive | inactive | inactive | inactive | inactive | inactive | inactive |
| CCCCCCCCS(=O)(=O)O | inactive | inactive | inactive | inactive | inactive | inactive | inactive | inactive | inactive | inactive |
| CCOc1ccccc1OCCN[C@H](C)Cc1ccc(OC)c(S(N)(=O)=O)c1 | inactive | inactive | inactive | inactive | inactive | inactive | inactive | inactive | inactive | inactive |
| CCN(CC)CC | inactive | inactive | inactive | inactive | inactive | inactive | inactive | inactive | inactive | inactive |
| COC(=O)c1cc(Cl)c(NC(C)=O)cc1OC | inactive | inactive | inactive | inactive | inactive | inactive |  | inactive | inactive | inactive |
